Most compounds without a hit are left out; they make up all but 9.4% or so of the library.
Rab9 prom act = qHTS Assay for Rab9 Promoter Activators; Huh7 Rab9 promoter-luciferase reporter, luminescence, 24 h; Potency, µM (highest dose often 9.22 µM), for the others: at the top dose activation, negative = inhibition, hits mostly activators; 320,000 tested, 2.8% active; AID 485297, 2010; note: % of control where 0% means no effect; nearly all actives have a fitted effect of over 60% in size
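Steps: seed 1500 Huh7 Rab9-luc cells per well, rest 2 h at 37 °C; add compound in DMSO; incubate 24 h; add luciferase reagent, 10 min ambient; read luminescence.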
NPC1 prom act = qHTS Assay for NPC1 Promoter Activators | Huh7 NPC1 promoter luciferase reporter, 24 h | Potency, µM (highest dose often 9.22 µM), for the others: at the top dose activation, hits mostly activators | 320,000 tested, 2.4% active; note: % of control where 0% means no effect; nearly all actives have a fitted effect of over 60% in size
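NPC1 promoter–luciferase Huh7 cells; 24 h compound; luminescence.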
FLuc modulator = qHTS profiling assay for firefly luciferase inhibitor/activator using purifed enzyme and Km concentrations of substrates (counterscreen for miR-21 project); Luciferin 4-monooxygenase (Photinus pyralis), P08659; purified FLuc, Km substrates, luminescence inhibition; Potency, µM (titrated, usually from 57.5 µM), inactives show at the top dose activity change, negative = inhibition, actives largely listed as inhibitors; 360,000 tested, 6.9% active;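 note: plate controls were vehicle for no effect and reference inhibitor for full effect; nearly all actives have a fitted effect of over 55% in size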
Target sequence (P08659 whole entry, looked up): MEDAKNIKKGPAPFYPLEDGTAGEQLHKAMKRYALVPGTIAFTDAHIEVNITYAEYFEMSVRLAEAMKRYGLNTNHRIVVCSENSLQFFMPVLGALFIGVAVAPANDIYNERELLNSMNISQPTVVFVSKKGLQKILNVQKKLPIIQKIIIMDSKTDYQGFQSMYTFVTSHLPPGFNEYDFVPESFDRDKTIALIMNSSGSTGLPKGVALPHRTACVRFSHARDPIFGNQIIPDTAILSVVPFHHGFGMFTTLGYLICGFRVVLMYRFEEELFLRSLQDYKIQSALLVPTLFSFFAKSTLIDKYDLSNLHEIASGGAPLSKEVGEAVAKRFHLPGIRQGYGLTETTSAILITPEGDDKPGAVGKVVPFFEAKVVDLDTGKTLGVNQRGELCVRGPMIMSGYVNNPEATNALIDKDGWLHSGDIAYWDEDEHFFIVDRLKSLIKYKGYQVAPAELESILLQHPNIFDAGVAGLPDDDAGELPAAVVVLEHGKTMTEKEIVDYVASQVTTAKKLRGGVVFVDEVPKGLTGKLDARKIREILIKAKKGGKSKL
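Purified P. pyralis luciferase (10nM final) with 10uM D-luciferin and 10uM ATP (Km levels) in 50mM Tris acetate pH 7.5, 10mM Mg acetate, 0.01% Tween-20, 0.05% BSA; qHTS 6-point titration, ~60 µM downward; luminescence read.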
SMN2 splice up = qHTS Assay for Enhancers of SMN2 Splice Variant Expression; HEK293 SMN2-luciferase splicing reporter, luminescence, 30-36 h; Potency, µM (highest dose often 46.1 µM), for inactives: at the top dose activity change, positive = activation, actives largely listed as activators; 210,000 tested, 2.8% active; note: % of control where 0% means no effect; nearly all actives have a fitted effect of over 55% in size
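HEK293 cells carry an SMN2 […]–luciferase reporter in which exon 7 inclusion puts luciferase in frame. Cells were plated 10-12 h before compound addition, then incubated 30-36 h at 37C. ONE-Glo luminescence was read; sodium butyrate at 4.5 mM final served as control.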
ELG1 repair inh = qHTS screen for small molecules that inhibit ELG1-dependent DNA repair in human embryonic kidney (HEK293T) cells expressing luciferase-tagged ELG1. HEK293T ELG1-luciferase reporter, luminescence, 16 h; DNA damage induced by 5-fluorouridine. Potency, µM (doses to about 46.1 µM), without a hit: at the highest dose activity change, negative = inhibition, hits mostly inhibitors. 330,000 tested, 2.3% active. AID 504467, 2011; note: % is set by controls: 0 for no effect and ±100 for the full control effect; nearly all actives have a fitted effect of over 55% in size
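5-Fluorouridine DNA damage + compound/DMSO, 2,000 cells/well, 16 h, 37 °C/5% CO2. ONE-Glo, 30 min RT, luminescence. Readout = decrease in reporter signal.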
ELG1 genotoxic = qHTS screen for small molecules that induce genotoxicity in human embryonic kidney (HEK293T) cells expressing luciferase-tagged ELG1; HEK293T ELG1-luciferase reporter, luminescence, 16 h; 330,000 tested, 1.3% active; Potency, µM (top dose mostly 46 µM), inactives show top-dose activity change, positive = activation, actives largely listed as activators; note: % of control where 0% means no effect; nearly all actives have a fitted effect of over 60% in size
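Luminescence read-out: rising ELG1-luciferase signal, reflecting elevated ELG1 protein under genetic stress, flags genotoxic compounds. Cells were treated for 16 hr at 37 °C before ONE-Glo detection.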
Numbers without * were called inactive; u = inconclusive; x = no result given; [ ] = another dose, or the depositor's remark. Calls come from the whole dose curve; as a rule, active = well fitted curve in the direction sought with a large enough effect; inconclusive = small, poorly fitted or top-dose-only effect, or another doubt; inactive = no such curve, though single readings can be large; an effect the other way counts as inactive or inconclusive. Potency is the fitted concentration of half-maximal effect.

SMILES	Rab9 prom act	NPC1 prom act	FLuc modulator	SMN2 splice up	ELG1 repair inh	ELG1 genotoxic
CCc1nnc(/N=C/c2c(O)n(-c3ccc(Cl)cn3)c(=O)c3ccccc23)s1	-0.1%	2.5%	2.69µM*	-5.8%	3.7%	-1.7%
Cc1ccc(Cn2ccc(NC(=O)c3noc4c3CCCCC4)n2)cc1	0.7%	16.3%	u	-32.0%	-4.1%	2.0%
Cc1ccccc1OCc1nc2c3cnn(-c4ccccc4Br)c3ncn2n1	x	x	u	0.8%	x	x
CCOC(=O)c1sc(NC(=O)Cc2ccc(C)cc2)nc1C	-2.6%	-4.9%	-16.1%	5.6%	u	-4.7%
Cc1ccc(C2CN=NC23CCc2ccccc2C3=O)cc1 (stereo not given)	1.1%	7.8%	12µM*	-0.9%	u	u
CC(C)NC(=O)c1ccccc1NC(=O)/C=C/c1cccc([N+](=O)[O-])c1	4.3%	-12.4%	1.1%	-34.6%	u	-8.6%
COc1ccc(Cn2c(SCc3ccc(C(=O)NCc4cccs4)cc3)nc3ccncc32)cc1	x	x	-12.3%	14.8%	x	x
CCOC(=O)C1CCN(C(c2ccc(OCC)cc2)c2c(O)cc(C)n(CCOC)c2=O)CC1 (stereo not given)	x	x	-11.3%	x	x	x
Cc1oc2ccc(O)c(CN3CCCC3)c2c1C(=O)Nc1ccc(C(C)C)cc1	x	x	-16.2%	-6.4%	x	x
CCCCCOc1ccc(CN2CCOCC2)cc1Cl	3.55µM*	3.16µM*	6.75µM*	u	u	14.1µM*
Nc1ccc(S(=O)(=O)NCCS(=O)(=O)O)cc1	x	x	x	-3.1%[9.22 µM]	x	x
C[C@H](NC(=O)OC(C)(C)C)c1nnc(SCc2ccc(Cl)cc2Cl)o1	x	x	-16.8%	-62.5%	x	x
Cc1ccc2c(CN3CCN(S(=O)(=O)c4ccccc4C(F)(F)F)CC3)cc(=O)oc2c1C	-3.7%	-7.5%	x	x	16.4µM*	-5.7%
Cc1cccc(NC(=O)CN2C(=O)N/C(=C/c3cc(C)n(-c4cccnc4)c3C)C2=O)c1	-2.3%	9.5%	1.3%	-49.5%	20.2%	u
CCCCc1ccc(Nc2ncnc3c2cnn3-c2ccc(C)cc2)cc1	x	x	-10.4%	x	x	x
CCC/C=N/Nc1nc2ccccc2s1	2.82µM*	3.55µM*	3.38µM*	u	u	u
Cc1ccc(C(=O)CSc2nnc(N)s2)c(C)c1	2.51µM*	3.16µM*	16.9µM*	15.8µM*	u	14.6µM*
Cc1cc(C)n(C(=O)CNC(=O)c2ccc(C(C)(C)C)cc2)n1	0.8%	-2.4%	7.57µM*	x	u	9.6%
CCn1c(SCc2nc3ccccc3s2)nnc1-c1cccs1	u	18.0%	15.1µM*	u	u	u
CCN(CC)S(=O)(=O)c1ccc(C)c(NC(=O)Cn2c(=O)cnc3ccccc32)c1	4.3%	-4.6%	-6.0%	-31.6%	u	-6.4%
CCC1CN(C(=O)N2CCC(C(=O)NCc3ccccc3F)CC2)c2ccccc2O1 (stereo not given)	x	x	0.1%	x	x	x
CCc1ccc(Nc2nnc(SCC(=O)Nc3ccc(C(=O)O)cc3)s2)cc1	17.7%	18.2%	0.536µM*	x	u	5.8%
Cc1[nH]n(C2=NCCS2)c(=O)c1N=Nc1cccc(C(F)(F)F)c1	-43.7%	-28.2%	-16.5%	-47.1%	2.91µM*	18.2%
CCc1ccc(NC(=O)CC2C(=O)N(c3cccc(OC)c3)C(=O)N2Cc2ccc(F)cc2)cc1 (stereo not given)	x	x	-1.9%	x	x	x
CC(=O)N(c1nnc(-c2cccc(C)c2)s1)C1CCCC1	u	u	23.9µM*	x	u	23.1%
SMILES	Rab9 prom act	NPC1 prom act	FLuc modulator	SMN2 splice up	ELG1 repair inh	ELG1 genotoxic
N/C(=N\OC(=O)C1CCCCC1)c1cccc(Br)c1	15.2%	16.2%	u	x	21.8%	2.6%
COc1ccc(CC2=CC(=O)c3ccccc3C2=O)cc1	16.7%	-5.1%	2.39µM*	x	u	11.5%
CCN1CCCC1CNC(=O)c1ccc2c(c1)NC(=O)/C(=C\c1ccc(C)cc1)S2 (stereo not given)	-2.2%	-0.1%	21.3µM*	x	15.4%	u
Cc1nc(N2CCOCC2)c2c(C)c(C(=O)Nc3ccccc3Cl)sc2n1	0.0%	-1.4%	-19.6%	-17.1%	4.7%	-1.5%
COC(=O)c1ccc(C(=O)OC)c(NC(=O)COC(=O)c2ccc(OC)c(OC)c2OC)c1	-6.1%	-1.9%	0.6%	12.7%	5.8µM*	0.7%
Cc1c(NC(=O)c2cc(-c3ccc(F)cc3)nc3ccccc23)c(=O)n(-c2ccccc2)n1C	x	x	x	x	8.2µM*	-7.3%
CCCC[C@@H]1C[C@H]1[C@@H](NP(=O)(c1ccccc1)c1ccccc1)c1ccccc1OC	x	x	x	-5.3%	x	x
O=C(N/N=C/c1ccccn1)c1ccc2nc[nH]c2c1	2.8%	20.6%	u	x	u	-11.6%
Cc1ccc(C2=CSC3=NNC4(CCCCC4)NN23)cc1	4.47µM*	-13.7%	10.7µM*	-17.3%	-1.1%	15.1%
O=C(O)c1cccc(NC(=O)c2ccc(COc3ccc(Cl)cc3)cc2)c1	3.16µM*	u	6.01µM*	x	u	8.2%
O=c1c(-c2cccs2)nc2cnc(Oc3cccc(Cl)c3)nc2n1C1CC1	x	x	x	0.9%	x	x
O=C(N/N=C/c1cccc(F)c1)c1ccc(Cl)cc1	3.16µM*	3.98µM*	2.39µM*	15.8µM*	u	u
CCOc1cc(NC(=O)c2ccco2)c(OCC)cc1NC(=O)CCc1ccccc1OC	-8.3%	-1.5%	0.1%	-6.7%	20.6µM*	-11.3%
CN(C)CCC=C1c2ccccc2C=Cc2ccccc21	-21.0%[46.1 µM]	-7.9%[46.1 µM]	-0.3%	-9.7%[9.22 µM]	-4.0%	3.6%
Cc1ccc(C)c(C(=O)COC(=O)c2cccc(N3C(=O)c4c(C)nc5ccccc5c4C3=O)c2)c1	u	u	1.51µM*	-9.8%	u	14.4%
Cc1ccc(NC(=O)Nc2ccc3c(c2)CCC3)cc1C	29.0%	29.6%	1.5%	x	u	13.7%
C#CCn1c(=NC(=O)c2ccc3c(c2)OCCO3)sc2cc(OC)c(OC)cc21	x	x	-1.2%	x	x	x
CC1=CSC2=NC(=O)/C(=C\c3cccn3-c3ccccc3)C(=N)N12	-0.6%	1.6%	2.4%	-7.4%	u	-6.8%
O=C(/C=C/c1ccccc1)N/C(=C/c1ccccc1)C(=O)Nc1cccc(C(=O)O)c1	4.6%	-1.4%	23.9µM*	-9.4%	-7.8%	-0.5%
COc1ccc(S(=O)(=O)c2cn(C)c3cc(N4CCCC4)c(F)cc3c2=O)cc1	x	x	-1.7%	x	x	x
Cc1ccc(-c2nc3ccccc3o2)cc1NC(=O)c1cccc2c(Cl)cccc12	x	x	-10.5%	4.4%	x	x
CN(Cc1cc(C(C)(C)C)cc(Br)c1O)Cc1cc(C(C)(C)C)cc(Br)c1O	x	x	x	-10.5%[9.22 µM]	x	x

Screens as filed in PubChem BioAssay.
